A selection: hits, their analogues and other compounds. The true share with any hit is near 2.3%.
A549 tox: A549 cytotoxicity, counter-screen for Nrf2 inhibitors; AID 504648; A549 ARE-Fluc cells, CellTiter-Fluor viability, 18-24 h; 390,000 tested, 0.16% active; Potency, µM (doses to about 46 µM), hits mostly inhibitors
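Cytotoxicity counterscreen: CellTiter-Fluor fluorescence was measured in A549 ARE_Fluc cells after 18-24 h of compound exposure in a concentration series. The subsequent BugLite luminescent read reports ARE-luciferase activity.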
Rango dissoc inh: prevents RanGTP from dissociating the Rango-importin beta complex. Biochemical FRET Rango-importin beta, RanGTP-induced dissociation. AID 540253. 340,000 tested, 0.071% active. Potency, µM (titrated, usually from 46.1 µM); calls by dose curve; also: nearly all actives have a fitted effect of over 45% in size
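Two FRET readings bracket the reaction: one 5 min after compound meets Rango–importin beta, another 45 min after RanGTP-RCC1 (0.6 uM Ran, 0.2 uM RCC1, 2 mM GTP) is added. Only the second defines inhibition.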
Nrf2 inh: blocks Nrf2 signaling; 360,000 tested, 2.1% active; A549 ARE-Fluc reporter, luciferase luminescence, 18-24 h; AID 504444; Potency, µM (doses to about 46 µM), usual class: inhibitors; also: nearly all actives have a fitted effect of over 60% in size
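Cells were seeded and rested 2 h, then exposed to compounds for 18-24 h. CellTiter-Fluor was read first as a viability measure. BugLite was added 15 min before the final luminescent read of ARE-luciferase activity in A549 cells.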
Nrf2 ARE act: Nrf2 pathway activation; AREc32 ARE-luciferase reporter (MCF7-derived line), luminescence, 24 h; Potency, µM (doses to about 46.1 µM), hits mostly activators; 410,000 tested, 0.31% active; also: nearly all actives have a fitted effect of over 65% in size
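AREc32 cells carrying an ARE-driven firefly luciferase, 1000 cells/well in OPTI-MEM with 5% FBS, dosed after overnight attachment and incubated 24 hr at 37 deg C. Steady-Glo luminescence read after 30 min at RT.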
Rango complex inh: inhibitors of Rango-importin beta complex formation | Rango CFP/YFP FRET sensor + importin beta, 45 min | Q14974 | 340,000 tested, 0.031% active | Potency, µM (highest dose often 92.2 µM); calls by dose curve; also: nearly all actives have a fitted effect of over 15% in size
Target sequence (Q14974 whole entry, looked up): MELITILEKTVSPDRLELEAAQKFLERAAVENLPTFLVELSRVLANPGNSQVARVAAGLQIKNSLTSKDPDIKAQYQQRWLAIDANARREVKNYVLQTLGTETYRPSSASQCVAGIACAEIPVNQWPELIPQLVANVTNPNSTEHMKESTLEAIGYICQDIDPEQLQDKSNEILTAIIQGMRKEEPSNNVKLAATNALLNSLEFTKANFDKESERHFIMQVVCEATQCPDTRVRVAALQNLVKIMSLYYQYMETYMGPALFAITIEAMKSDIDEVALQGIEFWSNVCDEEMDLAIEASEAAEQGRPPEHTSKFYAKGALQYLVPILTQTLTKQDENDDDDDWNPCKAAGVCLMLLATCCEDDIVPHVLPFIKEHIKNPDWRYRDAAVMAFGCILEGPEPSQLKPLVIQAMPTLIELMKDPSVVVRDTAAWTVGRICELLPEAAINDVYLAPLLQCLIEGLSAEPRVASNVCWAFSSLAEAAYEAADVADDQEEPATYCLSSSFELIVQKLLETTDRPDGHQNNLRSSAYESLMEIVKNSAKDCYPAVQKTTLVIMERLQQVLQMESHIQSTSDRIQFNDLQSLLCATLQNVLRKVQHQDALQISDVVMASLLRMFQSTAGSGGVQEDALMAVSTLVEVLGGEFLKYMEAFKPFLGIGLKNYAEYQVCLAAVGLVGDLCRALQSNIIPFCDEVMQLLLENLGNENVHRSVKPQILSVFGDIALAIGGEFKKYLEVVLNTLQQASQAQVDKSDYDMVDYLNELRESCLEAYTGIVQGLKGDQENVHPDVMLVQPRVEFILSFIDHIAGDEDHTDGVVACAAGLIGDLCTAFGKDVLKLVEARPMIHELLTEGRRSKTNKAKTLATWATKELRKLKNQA
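FRET biosensor (snurportin 1 IBB flanked by EYFP and cerulean), 50 nM, with compound 5 min, then 0.125 microM importin beta in PBS, 1 mM DTT, 0.02% Tween-20, 0.1% BSA. CFP/YFP ratio read after 45 min at room temperature; pre-read flags interference.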
Of the large screens only hits and unclear results are named; the others gave an inactive call. Unless noted, calls follow the shape of the dose curve; as a rule, active = well fitted curve in the direction sought with a large enough effect; inconclusive = small, poorly fitted or top-dose-only effect, or another doubt; inactive = no such curve, though single readings can be large; an effect the other way counts as inactive or inconclusive.

O=C(CCSc1nnc(-c2ccncc2)o1)Nc1ccc(Cl)cc1	none
COc1cccc(CN(C)C(=O)c2cc(S(=O)(=O)N3CCN(c4ccccc4)CC3)ccc2Cl)c1	Nrf2 inh 21µM
NS(=O)(=O)c1ccc(N/N=C/c2cn(-c3ccccc3)nc2-c2cccs2)cc1	none
C=CCn1c(C)cc(-c2csc(NC(=O)CCc3nc4ccccc4c(=O)[nH]3)n2)c1C	none
Brc1cccc(-c2nnc(-c3ccccc3)o2)c1	Nrf2 inh inconclusive, Nrf2 ARE act 3.2µM
COc1cc2c(=O)c(C(=O)c3ccc(C)c(C)c3)cn(Cc3ccccc3)c2cc1OC	none (no result: Rango dissoc inh, Rango complex inh)
Cc1ccccc1C(c1c(C)n(C)n(-c2ccccc2)c1=O)c1c(C)n(C)n(-c2ccccc2)c1=O	none (no result: Rango dissoc inh, Rango complex inh)
Cc1ccccc1OCCCCn1c(CCNC(=O)C(C)(C)C)nc2ccccc21	Nrf2 inh 23.1µM (no result: Rango dissoc inh, Rango complex inh)
COc1ccc(S(=O)(=O)Nc2ccc(C)cc2)cc1N(C)S(=O)(=O)c1ccc(Cl)cc1	A549 tox inconclusive, Nrf2 inh 18µM
CC[C@@]1(O)C(=O)OCc2c1cc1n(c2=O)Cc2cc3c(CN(C)C)c(O)ccc3nc2-1	A549 tox inconclusive, Rango dissoc inh inconclusive, Nrf2 inh 2.3µM, Rango complex inh inconclusive
O=C(CCl)N(c1ccccc1)c1c[nH]c2ccccc12	Nrf2 ARE act inconclusive
CCn1c(Sc2ccc([N+](=O)[O-])cn2)nnc1-c1ccco1	A549 tox inconclusive, Nrf2 ARE act inconclusive
Cc1ccc(S(=O)(=O)Nc2ccc3nc(N)sc3c2)cc1	Nrf2 inh 7.3µM
Cc1nc(N2CCN(C(=O)c3cccs3)CC2)c2c3c(sc2n1)CCCC3	A549 tox inconclusive, Nrf2 inh 18µM
N#CCc1nn(Cc2ccc(F)cc2)c(=O)c2ccccc12	none
COc1ccc(CCNC(=O)C2CCC(C(C)(C)C)CC2)cc1OC (centres undefined)	none
Cc1ccc2[nH]c(C)c(/C=C/c3cc[n+](C)cc3)c2c1	Rango dissoc inh inconclusive, Nrf2 inh inconclusive, Rango complex inh inconclusive
COc1ccc(Br)cc1Cn1nnc(C(=O)Nc2ccc(C)cc2C)c1N	Nrf2 inh 16µM (no result: Rango dissoc inh, Rango complex inh)
CCOc1ccc(-c2nc(CSCC(=O)N3CCN(c4ccc(F)cc4)CC3)c(C)o2)cc1	none (no result: Rango dissoc inh, Nrf2 inh, Rango complex inh)
CC(C)(C)OC(=O)n1c2ccsc2c2cnn(Cc3ccccc3F)c(=O)c21	none (no result: Rango dissoc inh, Nrf2 ARE act, Rango complex inh)
O=C1NC2c3c(Cl)sc(Cl)c3C(=O)C2O1 (centres undefined)	Nrf2 ARE act 16µM
C/C(=N\OCC(=O)Nc1ccc2c(c1)OCCO2)c1ccc2c(c1)OCCO2	Nrf2 inh 18µM
Cc1cc(/C=C2\SC(=S)NC2=O)c(C)n1-c1cccc(O)c1	A549 tox inconclusive, Rango dissoc inh inconclusive, Rango complex inh inconclusive
COc1cccc(C(=O)COc2cccc(NC(=O)c3cccc([N+](=O)[O-])c3)c2)c1	Nrf2 inh 18µM
Cc1ccccc1NC(=O)N1CCCC(c2nc(-c3ccc(C(C)C)cc3)no2)C1 (centres undefined)	A549 tox inconclusive, Nrf2 inh 5.8µM
NS(=O)(=O)c1ccc(N/N=C/c2ccc(C(=O)O)cc2)c([N+](=O)[O-])c1	none
COc1cc2c(=O)c(C(=O)c3ccc(C)c(C)c3)cn(Cc3ccccc3F)c2cc1OC	A549 tox 20.6µM, Nrf2 inh inconclusive (no result: Rango dissoc inh, Rango complex inh)
COc1cc2c(=O)c(C(=O)c3ccc(C)c(C)c3)cn(Cc3ccc(F)cc3)c2cc1OC	none (no result: Rango dissoc inh, Rango complex inh)
COc1ccc(Br)cc1CN(C)C(=O)c1ccncc1	none
O=C(COc1ccc([N+](=O)[O-])cc1)N1CCN(c2nnc(-c3ccccc3)c3ccccc23)CC1	Nrf2 inh 23µM
CCn1c(CN2CCOCC2)nc2cc(NC(=O)c3ccc([N+](=O)[O-])cc3)ccc21	Nrf2 inh 9.2µM (no result: Rango dissoc inh, Rango complex inh)
Cc1ccc([N+](=O)[O-])cc1N(CC(=O)NC1CCCC1)S(C)(=O)=O	Rango complex inh inconclusive
COc1cc(/C=N\NC(=O)c2ccc(-c3ccccc3)cc2)cc(OC)c1OC(C)=O	Nrf2 inh 13µM
CC[C@H](C)[C@H]1O[C@]2(CC[C@@H]1C)C[C@@H]1C[C@@H](CC=C(C)[C@@H](O[C@H]3C[C@H](OC)[C@@H](O[C@H]4C[C@H](OC)[C@@H](O)[C@H](C)O4)[C@H](C)O3)[C@@H](C)C=CC=C3CO[C@@H]4[C@H](O)C(C)=C[C@@H](C(=O)O1)[C@]34O)O2	A549 tox 23µM, Nrf2 inh 5.8µM
Cc1ccc(CNC(=O)c2nnn(CC(=O)Nc3cc(C)cc(C)c3)c2N)cc1	none
O=C(c1ccc2c(=O)n(CCc3ccccc3)c(=O)[nH]c2c1)N1CCN(C(=O)c2ccco2)CC1	Nrf2 inh inconclusive (no result: Rango dissoc inh, Nrf2 ARE act, Rango complex inh)
Cc1ccc(-c2cc(C(=O)NNC(=O)c3csc(N4CCOCC4)n3)c3ccccc3n2)cc1	Nrf2 inh 21µM, Rango complex inh inconclusive
COc1ccc(C(=O)/C=C/c2ccc(N3CCCCC3)c([N+](=O)[O-])c2)c(OC)c1	Nrf2 inh inconclusive, Nrf2 ARE act 13µM
C[n+]1c(-c2ccccc2)cc2c(=Cc3ccccc3)c3ccccc3n21	A549 tox inconclusive, Rango dissoc inh inconclusive, Nrf2 inh 20.6µM, Rango complex inh inconclusive
Cc1ccc(C(NC(=O)C(C)C)c2cc([N+](=O)[O-])c3cccnc3c2O)cc1 (centres undefined)	A549 tox inconclusive, Nrf2 inh 18.4µM
COc1ccccc1NC(=O)CN1C(=O)C2(SCC(=O)N2c2ccc(C)c(C)c2)c2ccccc21 (centres undefined)	A549 tox inconclusive, Nrf2 inh 20.6µM (no result: Rango dissoc inh, Rango complex inh)
Cc1cc(/C=N/n2c(COc3ccccc3C)nc3ccccc3c2=O)c(O)c([N+](=O)[O-])c1	A549 tox inconclusive, Nrf2 inh 8.2µM
O=C(/C=C/c1cccc(F)c1)Nc1nccs1	Nrf2 inh inconclusive, Nrf2 ARE act 10µM
COc1ccc(/C=C/C(=O)N2CCC(c3nc4ccccc4o3)CC2)cc1	Nrf2 inh inconclusive (no result: Rango dissoc inh, Rango complex inh)
Clc1ccc2c(NCc3cccs3)ncnc2c1	Nrf2 inh 16µM
CN(C)c1nc(NC(C)(C)C)nc(SCC(=O)Nc2ccccc2)n1	Nrf2 inh inconclusive, Rango complex inh inconclusive
CCOC(=O)C1=C(c2ccccc2)NC(SCC(=O)Nc2cccc(C)c2)=C(C#N)C1c1ccco1 (centres undefined)	A549 tox 13µM, Nrf2 inh inconclusive, Rango complex inh inconclusive
COc1cc(CNc2ccc(O)cc2)cc(Br)c1OCc1ccccc1F	A549 tox 15µM, Nrf2 inh 5.2µM
O=C(NNC(=O)C1CCCN(S(=O)(=O)c2cccc(F)c2)C1)C1CC1 (centres undefined)	none
Cc1ccccc1OCCCn1c(-c2ccc(Cl)cc2)nc2ccccc2c1=O	none (no result: Rango dissoc inh, Rango complex inh)
Cc1ccc(-c2nc(NC(=O)c3nn(C)cc3[N+](=O)[O-])sc2C)cc1C	Nrf2 inh 26µM, Nrf2 ARE act inconclusive

Compound activity from PubChem BioAssay.
